ELG1 genotox – induces genotoxicity in HEK293T cells with luciferase-tagged ELG1; HEK293T ELG1-luciferase reporter, luminescence, 16 h; Potency, µM (top dose mostly 46 µM), for inactives: top-dose activity change, positive = activation, hits mostly activators; 1.3% of 330,000 active; AID 504466; note: % of control where 0% means no effect; nearly all actives have a fitted effect of over 60% in size
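Genotoxicity was scored as increased ELG1-luciferase reporter signal, measured by ONE-Glo luminescence (30 min, room temperature). Compound or vehicle exposure of the HEK293T reporter cells lasted 16 hr at 37°C.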
FLuc counter – inhibits or activates purified firefly luciferase, miR-21 counter-screen; 6.9% of 360,000 active; P08659; Potency, µM (highest dose often 57.5 µM), without a hit: at the highest dose activity change, negative = inhibition, hits mostly inhibitors; purified FLuc, Km substrates, luminescence inhibition;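 note: plate controls were vehicle for no effect and reference inhibitor for full effect; nearly all actives have a fitted effect of over 55% in size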
Target sequence (P08659 whole entry, looked up): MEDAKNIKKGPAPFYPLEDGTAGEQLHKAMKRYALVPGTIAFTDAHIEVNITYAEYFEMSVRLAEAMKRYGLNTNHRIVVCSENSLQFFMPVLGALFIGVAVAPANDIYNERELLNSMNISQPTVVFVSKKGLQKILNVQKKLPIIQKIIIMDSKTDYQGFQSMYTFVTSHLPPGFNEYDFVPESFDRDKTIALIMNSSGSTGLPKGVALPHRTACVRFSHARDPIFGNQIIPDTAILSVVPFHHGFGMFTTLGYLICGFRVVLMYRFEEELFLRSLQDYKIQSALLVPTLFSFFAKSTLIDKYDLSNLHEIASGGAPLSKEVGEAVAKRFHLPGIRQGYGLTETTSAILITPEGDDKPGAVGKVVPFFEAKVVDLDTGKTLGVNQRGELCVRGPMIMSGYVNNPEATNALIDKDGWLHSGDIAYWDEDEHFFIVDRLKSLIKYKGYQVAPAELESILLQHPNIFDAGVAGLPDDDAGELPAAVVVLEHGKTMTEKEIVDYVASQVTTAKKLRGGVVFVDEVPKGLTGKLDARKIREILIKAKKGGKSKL
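Purified P. pyralis luciferase (10nM final) with 10uM D-luciferin and 10uM ATP (Km levels) in 50mM Tris acetate pH 7.5, 10mM Mg acetate, 0.01% Tween-20, 0.05% BSA; qHTS 6-point titration, ~60 µM downward; luminescence read.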
NPC1 prom act – activators of NPC1 promoter | Potency, µM (top dose mostly 9.22 µM), for the others: top-dose activation, usual class: activators | 2.4% of 320,000 active | Huh7 NPC1 promoter luciferase reporter, 24 h; note: % of control where 0% means no effect; nearly all actives have a fitted effect of over 60% in size
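Quantitative HTS used a cell-based reporter: Huh7 cells stably bearing the NPC1 promoter upstream of luciferase were treated with compounds for 24 h, and promoter activation was read as luminescence.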
SMN2 splice enh – enhancers of SMN2 splice variant expression | 2.8% of 210,000 active | AID 1458 | HEK293 SMN2-luciferase splicing reporter, luminescence, 30-36 h | Potency, µM (doses to about 46.1 µM), inactives show at the top dose activity change, positive = activation, hits mostly activators; note: % of control where 0% means no effect; nearly all actives have a fitted effect of over 55% in size
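HEK293 cells carry an SMN2 […]–luciferase reporter in which exon 7 inclusion puts luciferase in frame. Cells were plated 10-12 h before compound addition, then incubated 30-36 h at 37C. ONE-Glo luminescence was read; sodium butyrate at 4.5 mM final served as control.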
Rab9 prom act – activates the Rab9 promoter | Huh7 Rab9 promoter-luciferase reporter, luminescence, 24 h | Potency, µM (highest dose often 9.22 µM), without a hit: top-dose activation, negative = inhibition, actives largely listed as activators | 2.8% of 320,000 active; note: % of control where 0% means no effect; nearly all actives have a fitted effect of over 60% in size
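Huh7 reporter line, Rab9 promoter upstream of luciferase. Compound exposure 24 h at 37 °C in reduced-serum medium with 10% FBS. Read-out: luminescence.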
Numbers without * were called inactive; ? = inconclusive; nt = no result shown; [ ] = remark or other dose. Most compounds without a hit are left out; they make up all but 7.4% or so of the library. Calls come from the whole dose curve; as a rule, active = well fitted curve in the direction sought with a large enough effect; inconclusive = small, poorly fitted or top-dose-only effect, or another doubt; inactive = no such curve, though single readings can be large; an effect the other way counts as inactive or inconclusive. Potency is the fitted concentration of half-maximal effect.

SMILES	ELG1 genotox	FLuc counter	NPC1 prom act	SMN2 splice enh	Rab9 prom act
COc1ccc(NC(=O)CSc2nnc(C3CCCCC3)o2)c(OC)c1	-1%	-1%	0%	8%	-3%
COc1ccc(Cl)cc1NC(=O)Cn1c(=O)c(-c2ccccc2NC(C)=O)nc2ccccc21	nt	-2%	nt	nt	nt
c1ccc2oc(-c3csc(NCC4CCCO4)n3)cc2c1 (stereo not given)	2.3µM*	1.5µM*	1.6µM*	?	0.4µM*
COc1ccc(O)c(-c2cc(-c3ccccc3Cl)[nH]n2)c1	?	11µM*	24%	nt	24%
CCC(=O)/C=C/C1C(C)=CCCC1(C)C (stereo not given)	nt	nt	nt	1%	nt
CCOC(=O)CN1C(=O)N(c2ccc(C)c(C)c2)S(=O)(=O)c2ccccc21	nt	-6%	nt	nt	nt
COc1ccccc1CN1CCCC2(CCNCC2)C1	nt	nt	nt	-3%	nt
O=C(CSc1cccc[n+]1[O-])Nc1cc2c(cc1Cl)C(=O)c1ccccc1C2=O	16%	11µM*	?	11µM*	?
Cn1c(SCc2ccc(F)cc2)nnc1-c1cnccn1	10%	-18%	23%	nt	27%
O=C(N/N=C/c1cc2c(cc1Br)OCO2)c1cc2ccccc2o1	6%	9.5µM*	22%	nt	22%
Cc1cccc(CNC(=O)c2ccc(Cn3c(SCc4ccccc4)nc4cccnc43)cc2)c1	nt	9.5µM*	nt	nt	nt
COc1ccc(-n2c(CCC(=O)O)ccc2-c2ccccc2)c(OC)c1	nt	?	nt	3%	nt
COc1cc(/C=N/NC(=O)c2ccc(-n3cccc3)cc2)ccc1O	0%	21µM*	-6%	29%	-7%
CCCCC/C=C\C/C=C\C/C=C\CCCCCCC(=O)NCC(=O)O	nt	nt	nt	8%	nt
COc1ccccc1C(=O)Nc1nnc(-c2ccccc2)s1	?	13µM*	?	nt	17%
COc1ccc2nc(NC(=O)CN3C(=O)NC4(CCCC4)C3=O)sc2c1	0%	12µM*	2%	nt	-1%
COc1ccc(OC)c(NC(=O)c2ccc(OCC(=O)N3CCOCC3)c(OC)c2)c1	1%	0%	-7%	nt	1%
COc1ccc(-c2cc(C(=O)N3CCN(c4ccccc4)CC3)no2)cc1	?	6.7µM*	2.8µM*	?	?
Cc1cc(Nc2cc(Cl)ccc2C)n2nc(-c3ccccc3)nc2n1	nt	4%	nt	-5%	nt
Cc1nnc(S(=O)(=O)c2ccc(N=Nc3c(N)nc(N)nc3N)cc2)s1	nt	nt	nt	16%[9.22 µM]	nt
C/C(=N\NC(=O)c1ccc(F)cc1)c1ccccn1	5.2µM*	8.5µM*	?	nt	-32%
Cc1ccc(-c2cc(C(=O)Nc3c(C#N)cnn3C)no2)cc1	13%	6.7µM*	15%	?	27%
COc1cc(OC)c(NC(=O)C(C)n2nc(-c3ccc(C)c(C)c3)ccc2=O)cc1Cl (stereo not given)	nt	-14%	nt	nt	nt
Cc1ccc(-c2ccc(SCC(=O)NC3CCCC3)nn2)cc1	-2%	?	13%	nt	11%
COC(=O)[C@H]1O[C@@H](c2cc(OC)c(C)c(OC)c2O)[C@H](C)[C@@H](O)[C@H]1C	nt	nt	nt	-5%	nt
SMILES	ELG1 genotox	FLuc counter	NPC1 prom act	SMN2 splice enh	Rab9 prom act
O=C(NCCCn1ccnc1)c1cc2c(s1)CCCCC2	?	17µM*	8%	9%	8%
N/C(=N\OC(=O)c1ccc(Cl)cc1[N+](=O)[O-])c1cccnc1	?	24µM*	25%	nt	?
COc1ccc(-c2cc(C(=O)Nc3ccccc3F)on2)cc1	?	-17%	1%	?	3.2µM*
COC(=O)c1ccc(COc2ccc3c(c2)CCC3)o1	?	17µM*	?	nt	?
S=C(Nc1ccccc1)N1CCc2ccccc21	1%	?	12%	nt	14%
CCOC(=O)Cc1csc(NC(=O)c2cc(C)c(C)s2)n1	0%	8.5µM*	?	nt	23%
O=C(Nc1nc(-c2ccccc2)cs1)c1ccccc1F	?	17µM*	?	nt	3.5µM*
CCn1c(=O)c2sccc2n2c(CCC(=O)Nc3ccc(F)cc3)nnc12	nt	-2%	nt	-6%	nt
COc1ccc(CN(C(=O)Cc2coc3ccc(C)cc23)C2CCS(=O)(=O)C2)cc1 (stereo not given)	nt	-7%	nt	3%	nt
CCOc1cccc2cc(C(=O)NCc3ccccc3)c(=N)oc12	16%	17µM*	-1%	nt	1%
CC(=O)Nc1ccccc1OCC(=O)c1cc(C)n(Cc2cccs2)c1C	10µM*	?	-17%	-109%	-22%
N#C/C(=C\c1cccs1)C(=O)NCc1ccccc1	6%	-12%	0%	11%	0%
CC(=O)Nc1ccc(-c2csc(Nc3ccccn3)n2)cc1	?	?	0.5µM*	nt	0.45µM*
O=C(Nc1ccon1)c1cnc2sccn2c1=O	1%	-20%	21%	nt	12%
O=C1CSC2(C(=O)N(Cc3c(F)cccc3Cl)c3ccccc32)N1c1ccc(F)c(F)c1 (stereo not given)	nt	-1%	nt	nt	nt
Nc1nc(CSC(=S)N2CCN(c3ccccc3)CC2)nc(Nc2ccc(F)cc2)n1	-11%	1%	-4%	nt	2%
O=C(NC(=S)/C(=C1\CCCCCN1)[N+](=O)[O-])c1ccccc1	0.23µM*	nt	nt	nt	nt
Cc1ccc(NC(=O)c2oc3c(c2C)-c2[nH]ncc2CC3)c(Cl)c1	nt	-11%	nt	nt	nt
COc1cccc(NC(=O)CSc2nnc(C)s2)c1	12%	5%	0%	?	-4%
CC(Oc1ccccc1)C(=O)Nc1ccc(C(=O)OCc2cc(=O)n3nc(C(C)C)sc3n2)cc1 (stereo not given)	nt	-3%	nt	nt	nt
Nc1nc2c(-c3ccc(Br)cc3)nnn2c2ccccc12	12µM*	0.43µM*	1µM*	nt	0.63µM*
Cc1ccc(-c2noc(C3CCCN(C(=O)c4ccccc4)C3)n2)o1 (stereo not given)	9.2µM*	19µM*	?	?	?
Cc1ccc2nc(NC(=O)C3CC3C)sc2c1 (stereo not given)	13%	5.4µM*	1.1µM*	nt	?
CCOC(=O)c1ccccc1NC(=O)CCc1c(C)nc2ncnn2c1C	nt	0%	nt	0%	nt
c1ccc(-c2cn(C[C@H]3CC[C@@H]([C@@H]4CC[C@H](Cn5cc(-c6ccccc6)nn5)O4)O3)nn2)cc1	0%	-18%	-3%	nt	6%
CC(=O)c1cccc(S(=O)(=O)NCCc2csc3nc(-c4ccc(F)cc4)nn23)c1	nt	-14%	nt	nt	nt
Oc1ccc(Br)cc1-c1cc(-c2ccccc2Cl)[nH]n1	0%	?	-4%	nt	-8%
COc1ccc(N=Nc2[nH]c3ccc(C)cc3c2O)cc1	13%	-11%	7%	0%[1.84 µM]	24%
Cc1cccc(-n2ncc3c(Nc4ccc(F)cc4)ncnc32)c1	15µM*	?	?	11µM*	2.5µM*
CCn1nc(C(=O)OCC(=O)Nc2nc(-c3ccc(OC)cc3)cs2)c2ccccc2c1=O	?	?	?	10µM*	?

Source: PubChem BioAssay
